According to PubChem BioAssay (NCATS):
Results filed as inconclusive are left out. Activity calls are given as the source filed them. Unless noted, calls follow the shape of the full dose curve.

How the values were obtained:
[1] = biological target: Glucocorticoid receptor (Homo sapiens) (UniProt P04150); experiment: qHTS assay for small molecule agonists of glucocorticoid receptor signaling (AID 588532; active = well fitted curve in the direction sought with a large enough effect in the signal ratio, with a control signal flat; the % refers to the signal ratio;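 also: 100% = dexamethasone at 0.1 µM and 0% = DMSO only wells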); settings: HeLa MMTV-bla, beta-lactamase ratio, agonist, 18 h; activation: stronger effect = higher value, percent of dexamethasone control, DMSO zero
Summary of the method: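 Stimulation of a glucocorticoid response element-driven beta-lactamase gene was measured in HeLa cells. Responses were scaled between DMSO basal and 0.1 uM dexamethasone, then fitted for half-maximal stimulation.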

[2] = biological target: Peroxisome proliferator-activated receptor delta (Homo sapiens) (UniProt Q03181); experiment: qHTS assay for small molecule agonists of peroxisome proliferator-activated receptor delta signaling (AID 588534);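 also: 0% = DMSO basal wells and 100% = positive control agonist at 10 µM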
Summary of the method: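 EC50 and efficacy values derive from Hill fits of a concentration series in a beta-lactamase reporter cell assay. Exposure is 18 hrs at 37 C, with CCF4 fluorescence as the readout.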

[3] = biological target: Vitamin D3 receptor (Homo sapiens) (UniProt P11473); experiment: qHTS assay for small molecule agonists of vitamin D receptor signaling (AID 588543);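 also: 0% = DMSO basal and 100% = reference agonist control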
Summary of the method: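 VDR-UAS-bla HEK293T cells, 2000/well, 2% charcoal-stripped FBS; compound titration 16 h at 37 C; CCF4 beta-lactamase ratio read. Normalized to 50 nM 1-alpha,25-dihydroxyvitamin D3 (100%) and DMSO; Hill fit gives EC50, efficacy.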

[4] = biological target: Thyroid hormone receptor beta (Homo sapiens) (UniProt P10828); experiment: qHTS assay for small molecule agonists of thyroid hormone receptor beta signaling (AID 588545);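 also: 0% = DMSO only and 100% = 10 nM T3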
Summary of the method: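 TR-UAS-bla-GripTite HEK 293 cells in medium with 2% charcoal/dextran FBS, 0.1 mM NEAA and 1 mM sodium pyruvate were treated with titrated compounds for 18 hrs at 37 C. Beta-lactamase reporter was read with CCF4 dye (ex 405, em 460/530 nm); EC50 from Hill fits.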

[5] = qHTS assay for small molecule activators of the p53 signaling pathway (AID 651743; active = well fitted activation curve with a large enough effect in the signal ratio, not every such curve was filed as active; the % refers to the signal ratio; also: series mostly up to about 92 µM; % of control where 0% means no effect); settings: HCT-116 p53RE-bla, beta-lactamase FRET ratio, 16 h; activation: stronger effect = higher value
Summary of the method: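 Here HCT-116 cells with an integrated p53-responsive beta-lactamase gene were incubated with compounds (16 hours, 37 C) after a 5-hour plating period; beta-lactamase activity was detected as fluorescence intensity via B/G FRET substrate.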

[6] = qHTS assay for small molecule activators of the nuclear factor-kappa B (NF-kB) signaling pathway (AID 651749; active = well fitted activation curve with a large enough effect in the signal ratio; the % refers to the signal ratio; also: series mostly up to about 77 µM; % of control where 0% means no effect); settings: NF-kB-bla ME-180 cells, beta-lactamase FRET ratio, 16 h; activation: stronger effect = higher value
Summary of the method: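 Beta-lactamase reporter expression, controlled by NF-kB response elements in ME-180 cells, was quantified fluorometrically via FRET disruption; cells at 2,000/well had been incubated with 23 nL test compound for 16 hr.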

[7] = qHTS assay for environmental chemicals that activate the Aryl hydrocarbon Receptor (AhR) signaling pathway (AID 651777; active = well fitted curve in the direction sought with a large enough effect; an effect the other way counts as inactive or inconclusive; also: % of control where 0% means no effect; nearly all actives have a fitted effect of over 15% in size); settings: 1A2-DRE human hepatoma cells, luciferase, 24 h; activation: stronger effect = higher value
Summary of the method: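 Luminescence read-out: One-Glo added for 30 min at RT after 24 hr compound treatment (37 C, 5% CO2) of human hepatoma cells expressing a DRE/CYP1A2 promoter–luciferase reporter; increased signal indicates AhR activation.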

[8] = biological target: Peroxisome proliferator-activated receptor alpha (Homo sapiens) (UniProt Q07869); experiment: qHTS assay for small molecule agonists of the peroxisome proliferator-activated receptor alpha (PPARalpha) signaling pathway (AID 651778; active = well fitted curve in the direction sought with a large enough effect; an effect the other way counts as inactive or inconclusive; also: % of control where 0% means no effect); settings: PathHunter PPARalpha complementation, chemiluminescence, 6 h; max response: stronger effect = higher value
Summary of the method: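 Cells plated at 2,000/well and held overnight at 37 C, 5% CO2, then compound added by pin tool for 6 hr; after PathHunter detection reagent and 60 min at room temperature, chemiluminescence from enzyme complementation was read.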

[9] = qHTS assay for small molecule agonists of the antioxidant response element (ARE) signaling pathway measured by Nrf2-dependant transcriptional activity (AID 720636; active = well fitted curve in the direction sought with a large enough effect in the repeat runs; an effect the other way counts as inactive or inconclusive;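 also: HepG2 cells with an ARE-driven luciferase reporter; % of control where 0% means no effect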)
Summary of the method: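 HepG2 ARE-luc reporter line, 1% dialyzed FBS; 6 hr attachment at 37 C, compound pinned in, 16 hr at 37 C/5% CO2; ONE-Glo, 30 min RT, luminescence read.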

[10] = qHTS assay for small molecule agonists of the antioxidant response element (ARE) signaling pathway measured by Nrf2-dependant transcriptional activity - cell viability counter screen (AID 720653; active = well fitted curve in the direction sought with a large enough effect in the repeat runs; an effect the other way counts as inactive or inconclusive; also: % is scaled to controls: 0 for no effect and ±100 for the full control effect); settings: ARE-bla HepG2 viability, CellTiter-Glo ATP luminescence, 16 h; max response: stronger effect = lower value
Summary of the method: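 ARE-bla HepG2 cells (2,000/well) rested 5 hrs at 37C/5% CO2, then exposed to compounds in DMSO for 16 hrs. Viability was read in the same wells as intracellular ATP by luminescence, 30 min at room temperature after reagent addition.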

[11] = qHTS assay for cell viability of HEK293 cells (AID 743288; active = well fitted curve in the direction sought with a large enough effect; an effect the other way counts as inactive or inconclusive; also: % is scaled to controls: 0 for no effect and ±100 for the full control effect; nearly all actives have a fitted effect of over 50% in size); settings: ATP luminescence (CellTiter-Glo), 18 h; max response: stronger effect = lower value
Summary of the method: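 Steps: plate 2,000 parental HEK293 cells per well; incubate ≥5 h, 37 C; add compounds in DMSO; incubate 18 h, 37 C; add CellTiter-Glo; wait 30 min at room temperature; read luminescence.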

[12] = qHTS assay for cell viability of the p53RE-bla HCT-116 cell line (AID 743292; active = well fitted curve in the direction sought with a large enough effect; an effect the other way counts as inactive or inconclusive; also: % is scaled to controls: 0 for no effect and ±100 for the full control effect; nearly all actives have a fitted effect of over 55% in size)
Summary of the method: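 Luminescent ATP quantitation (CellTiter-Glo) served as the viability read-out; reagent was added after 16 h compound exposure at 37 C and read after 30 min at room temperature. Cells: p53RE-bla HCT-116, 4,000 per well.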

[13] = biological target: Nuclear receptor subfamily 1 group I member 2 (Rattus norvegicus) (UniProt Q9R1A7); experiment: qHTS assay for small molecule activators of the rat pregnane X receptor (rPXR) signaling pathway (AID 651751; call rule not given here; also: 0% is about no effect); settings: rPXR reporter cells, luciferase (One-Glo), 24 h
[14] = qHTS assay for small molecule activators of the human pregnane X receptor (PXR) signaling pathway (AID 720659; call rule not given here; also: 0% is about no effect)
[15] = biological target: Glucocorticoid receptor (Homo sapiens) (UniProt P04150); experiment: qHTS assay for small molecule antagonists of glucocorticoid receptor signaling (AID 588533; active = well fitted inhibition curve with a large enough effect in the signal ratio, with a control signal flat, not every such curve was filed as active; the % refers to the signal ratio;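 also: cells stimulated with 2 nM dexamethasone as agonist; % is scaled to controls: 0 for no effect and ±100 for the full control effect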)
Summary of the method: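 Antagonist-mode qHTS: compound titrations added to GRE-bla HeLa cells, then dexamethasone 2 nM final; 18 h, 37 C. CCF4 FRET fluorescence normalized to dexamethasone and DMSO; IC50 from Hill fit.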

[16] = qHTS assay for small molecule antagonists of peroxisome proliferator-activated receptor delta signaling (AID 588535; active = well fitted inhibition curve with a large enough effect in the signal ratio, with a control signal flat, not every such curve was filed as active; the % refers to the signal ratio;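 as to max response: cells co-treated with a PPAR-delta agonist as stimulator during compound exposure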); settings: HEK293T PPARd-UAS-bla, beta-lactamase FRET ratio, 18 h; 460 nm channel
Summary of the method: (§1)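 Compounds tested in titration on PPAR-delta-UAS-bla HEK293T cells grown in charcoal/dextran-stripped serum (2%); beta-lactamase activity read via CCF4 emission at 460 and 530 nm.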

[17] = biological target: Peroxisome proliferator-activated receptor delta (Homo sapiens) (UniProt Q03181); experiment: as above
Summary of the method: as §1

[18] = biological target: Peroxisome proliferator-activated receptor gamma (Homo sapiens) (UniProt P37231); experiment: qHTS assay for small molecule agonists of peroxisome proliferator-activated receptor gamma signaling (AID 588536; active = well fitted curve in the direction sought with a large enough effect in the signal ratio, with a control signal flat, not every such curve was filed as active; the % refers to the signal ratio;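 also: 0% = DMSO basal wells and 100% = rosiglitazone at 2 µM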)
Summary of the method: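 Compound treatment: 16 h, 37 C, HEK293 GeneBLAzer cells. Detection: CCF4, 2 h RT. Values: Hill-fit EC50, efficacy as % of 2 uM rosiglitazone.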

[19] = biological target: Peroxisome proliferator-activated receptor gamma (Homo sapiens) (UniProt P37231); experiment: qHTS assay for small molecule antagonists of peroxisome proliferator-activated receptor gamma signaling (AID 588537; active = well fitted inhibition curve with a large enough effect in the signal ratio, with a control signal flat, not every such curve was filed as active; the % refers to the signal ratio;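 also: reporter cells co-stimulated with 50 nM rosiglitazone agonist during compound treatment; % of control where 0% means no effect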)
Summary of the method: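 HEK293 cells, PPAR-gamma-UAS-bla, 3000/well. Pre-incubation 6-6.5 h, 37 C. Compound titration with rosiglitazone 50 nM final, 16 h. CCF4 dye, 2 h RT, dual-emission fluorescence.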

[20] = biological target: Vitamin D3 receptor (Homo sapiens) (UniProt P11473); experiment: qHTS assay for small molecule antagonists of vitamin D receptor signaling (AID 588541);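 also: receptor activated by calcitriol during compound treatment; series mostly up to about 77 µM; % is scaled to controls: 0 for no effect and ±100 for the full control effect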
Summary of the method: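 VDR-UAS-bla HEK293T cells (2000/well, 2% charcoal-stripped FBS) were treated with titrated compounds plus 1-alpha,25-dihydroxyvitamin D3 (50 nM or 3 nM final) for 16 h at 37 C. CCF4 beta-lactamase fluorescence was read; Hill fits gave IC50.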

[21] = qHTS assay for small molecule agonists of retinoid X receptor alpha signaling (AID 588544); settings: HEK293T RXRa-UAS-bla, beta-lactamase reporter, 18 h; 530 nm emission;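 as to activation: 0% = DMSO basal wells and 100% = reference agonist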
[22] = biological target: Retinoic acid receptor RXR-alpha (Homo sapiens) (UniProt P19793); experiment: as above
[23] = qHTS assay for small molecule antagonists of retinoid X receptor alpha signaling (AID 588546; active = well fitted inhibition curve with a large enough effect in the signal ratio, with a control signal flat, not every such curve was filed as active; the % refers to the signal ratio;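 also: cells stimulated with 9-cis-retinoic acid as agonist; % is scaled to controls: 0 for no effect and ±100 for the full control effect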); settings: HEK293T RXRa-UAS-bla, beta-lactamase ratio, antagonist mode; measured here: W530 green channel, cytotoxicity proxy
Summary of the method: (§2)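 Beta-lactamase reporter inhibition, read as CCF4 fluorescence ratio (ex 405, em 460/530 nm) after 2 h at RT. HEK293T UAS-bla cells, 2500/well, were stimulated with 9-cis-RA at 500 or 100 nM final alongside test compound for 18 h at 37 C.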

[24] = biological target: Retinoic acid receptor RXR-alpha (Homo sapiens) (UniProt P19793); experiment: as above; settings: HEK293T RXRa-UAS-bla, beta-lactamase ratio, antagonist mode
Summary of the method: as §2

[25] = biological target: Thyroid hormone receptor beta (Homo sapiens) (UniProt P10828); experiment: qHTS assay for small molecule antagonists of thyroid hormone receptor beta signaling (AID 588547; active = well fitted inhibition curve with a large enough effect in the signal ratio, with a control signal flat, not every such curve was filed as active; the % refers to the signal ratio); settings: TR-UAS-bla HEK293, beta-lactamase ratio, antagonist mode, 18 h
Summary of the method: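 TR-UAS-bla GripTite HEK293 cells in 2% charcoal/dextran FBS medium were preincubated 4 h at 37 C, given compound (0.59 nM to 92 uM) plus 0.4 nM T3 (final) for 18 h, then CCF4 for 2 h at RT; Hill fit gave IC50.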

Vitamin D3 receptor (Homo sapiens), sequence (P11473 whole entry, looked up): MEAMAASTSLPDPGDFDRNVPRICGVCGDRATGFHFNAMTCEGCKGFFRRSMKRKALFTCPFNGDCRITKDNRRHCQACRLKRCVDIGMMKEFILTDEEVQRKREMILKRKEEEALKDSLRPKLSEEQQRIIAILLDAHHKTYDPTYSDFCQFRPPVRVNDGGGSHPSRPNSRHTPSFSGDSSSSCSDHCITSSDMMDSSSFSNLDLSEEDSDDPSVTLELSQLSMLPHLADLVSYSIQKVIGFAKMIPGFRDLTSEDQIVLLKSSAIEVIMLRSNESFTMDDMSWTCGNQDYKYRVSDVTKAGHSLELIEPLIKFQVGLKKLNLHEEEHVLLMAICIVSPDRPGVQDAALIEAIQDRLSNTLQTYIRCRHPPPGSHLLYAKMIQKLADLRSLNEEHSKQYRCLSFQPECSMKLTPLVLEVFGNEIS
Glucocorticoid receptor (Homo sapiens), sequence (P04150 whole entry, looked up): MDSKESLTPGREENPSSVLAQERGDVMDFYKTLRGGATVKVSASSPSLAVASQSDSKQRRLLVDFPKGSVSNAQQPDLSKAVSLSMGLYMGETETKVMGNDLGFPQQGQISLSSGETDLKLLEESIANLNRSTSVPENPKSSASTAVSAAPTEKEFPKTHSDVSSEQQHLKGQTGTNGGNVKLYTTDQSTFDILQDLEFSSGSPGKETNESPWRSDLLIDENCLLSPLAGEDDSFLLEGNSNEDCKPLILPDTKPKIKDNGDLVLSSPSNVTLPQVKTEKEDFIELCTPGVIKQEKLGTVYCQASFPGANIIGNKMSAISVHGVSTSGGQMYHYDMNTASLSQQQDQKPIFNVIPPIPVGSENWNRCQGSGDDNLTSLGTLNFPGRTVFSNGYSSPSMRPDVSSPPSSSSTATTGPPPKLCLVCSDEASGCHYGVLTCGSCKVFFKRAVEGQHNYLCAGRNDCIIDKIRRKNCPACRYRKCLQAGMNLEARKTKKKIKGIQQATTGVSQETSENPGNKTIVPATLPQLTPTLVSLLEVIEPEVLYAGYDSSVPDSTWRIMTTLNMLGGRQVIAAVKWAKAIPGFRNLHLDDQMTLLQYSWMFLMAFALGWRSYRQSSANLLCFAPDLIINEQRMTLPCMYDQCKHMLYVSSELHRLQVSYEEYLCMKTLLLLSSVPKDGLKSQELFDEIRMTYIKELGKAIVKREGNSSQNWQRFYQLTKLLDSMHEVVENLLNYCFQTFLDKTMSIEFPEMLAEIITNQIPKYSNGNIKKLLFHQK
Thyroid hormone receptor beta (Homo sapiens), sequence (P10828 whole entry, looked up): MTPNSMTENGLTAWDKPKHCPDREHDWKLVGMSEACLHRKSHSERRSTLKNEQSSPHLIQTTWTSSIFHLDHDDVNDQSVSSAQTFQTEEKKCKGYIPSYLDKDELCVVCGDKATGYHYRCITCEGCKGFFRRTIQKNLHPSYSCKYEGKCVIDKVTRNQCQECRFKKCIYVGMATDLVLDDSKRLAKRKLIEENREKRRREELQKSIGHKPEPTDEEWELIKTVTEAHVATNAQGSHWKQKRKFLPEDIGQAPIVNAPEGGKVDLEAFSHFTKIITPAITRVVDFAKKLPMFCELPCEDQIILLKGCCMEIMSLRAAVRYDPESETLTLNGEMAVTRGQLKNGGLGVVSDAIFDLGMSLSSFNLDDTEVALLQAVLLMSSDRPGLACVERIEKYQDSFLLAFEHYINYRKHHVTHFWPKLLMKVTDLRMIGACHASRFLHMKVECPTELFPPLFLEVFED
Retinoic acid receptor RXR-alpha (Homo sapiens), sequence (P19793 whole entry, looked up): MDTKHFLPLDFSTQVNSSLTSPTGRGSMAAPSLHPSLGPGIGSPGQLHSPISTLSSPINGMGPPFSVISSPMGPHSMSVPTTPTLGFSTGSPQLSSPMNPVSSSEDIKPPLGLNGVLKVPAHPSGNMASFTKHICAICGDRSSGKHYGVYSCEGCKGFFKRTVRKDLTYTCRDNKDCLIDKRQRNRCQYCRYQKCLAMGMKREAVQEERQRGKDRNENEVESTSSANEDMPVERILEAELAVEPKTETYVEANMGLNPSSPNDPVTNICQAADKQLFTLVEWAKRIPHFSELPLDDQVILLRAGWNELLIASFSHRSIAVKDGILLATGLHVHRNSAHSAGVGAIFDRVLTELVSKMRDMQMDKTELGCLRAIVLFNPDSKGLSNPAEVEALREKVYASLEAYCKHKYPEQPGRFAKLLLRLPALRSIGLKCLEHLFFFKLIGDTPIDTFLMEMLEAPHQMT
Peroxisome proliferator-activated receptor delta (Homo sapiens), sequence (Q03181 whole entry, looked up): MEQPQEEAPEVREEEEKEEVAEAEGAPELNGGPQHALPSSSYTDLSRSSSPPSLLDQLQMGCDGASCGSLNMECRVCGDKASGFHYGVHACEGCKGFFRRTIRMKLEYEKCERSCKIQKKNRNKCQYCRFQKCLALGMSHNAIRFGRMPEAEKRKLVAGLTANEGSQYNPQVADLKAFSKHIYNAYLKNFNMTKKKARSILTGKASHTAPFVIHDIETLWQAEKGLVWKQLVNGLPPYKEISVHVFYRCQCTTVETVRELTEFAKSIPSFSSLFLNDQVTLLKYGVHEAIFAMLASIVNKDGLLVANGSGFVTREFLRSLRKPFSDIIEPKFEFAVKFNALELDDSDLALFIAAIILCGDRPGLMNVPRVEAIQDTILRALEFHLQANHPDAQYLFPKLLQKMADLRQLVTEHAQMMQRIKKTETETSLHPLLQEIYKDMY
Peroxisome proliferator-activated receptor alpha (Homo sapiens), sequence (Q07869 whole entry, looked up): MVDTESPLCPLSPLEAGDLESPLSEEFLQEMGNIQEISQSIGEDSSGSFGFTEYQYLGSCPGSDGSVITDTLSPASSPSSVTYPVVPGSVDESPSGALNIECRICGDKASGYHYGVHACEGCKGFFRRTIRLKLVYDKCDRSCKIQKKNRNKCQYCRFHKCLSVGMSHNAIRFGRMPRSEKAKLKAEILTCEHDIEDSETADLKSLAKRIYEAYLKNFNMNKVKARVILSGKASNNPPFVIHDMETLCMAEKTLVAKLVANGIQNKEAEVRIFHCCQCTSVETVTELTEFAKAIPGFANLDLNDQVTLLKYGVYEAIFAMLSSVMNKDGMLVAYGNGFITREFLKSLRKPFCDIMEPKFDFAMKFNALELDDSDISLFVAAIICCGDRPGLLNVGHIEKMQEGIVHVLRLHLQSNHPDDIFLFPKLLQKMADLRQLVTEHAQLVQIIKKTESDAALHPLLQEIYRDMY
Peroxisome proliferator-activated receptor gamma (Homo sapiens), sequence (P37231 whole entry, looked up): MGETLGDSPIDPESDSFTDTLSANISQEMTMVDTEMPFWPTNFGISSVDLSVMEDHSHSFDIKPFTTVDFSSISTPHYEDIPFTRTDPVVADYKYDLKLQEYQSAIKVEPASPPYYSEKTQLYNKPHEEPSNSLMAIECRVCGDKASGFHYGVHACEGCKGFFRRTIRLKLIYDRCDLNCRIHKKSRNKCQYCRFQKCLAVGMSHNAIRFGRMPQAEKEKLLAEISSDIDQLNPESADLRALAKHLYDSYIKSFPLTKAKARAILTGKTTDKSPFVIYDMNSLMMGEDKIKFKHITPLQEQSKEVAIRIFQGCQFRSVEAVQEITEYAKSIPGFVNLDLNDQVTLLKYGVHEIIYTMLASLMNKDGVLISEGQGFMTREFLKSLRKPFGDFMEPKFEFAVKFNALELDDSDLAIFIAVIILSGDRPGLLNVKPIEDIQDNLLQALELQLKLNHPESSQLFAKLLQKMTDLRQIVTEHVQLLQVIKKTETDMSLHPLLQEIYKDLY
Nuclear receptor subfamily 1 group I member 2 (Rattus norvegicus), sequence (Q9R1A7 whole entry, looked up): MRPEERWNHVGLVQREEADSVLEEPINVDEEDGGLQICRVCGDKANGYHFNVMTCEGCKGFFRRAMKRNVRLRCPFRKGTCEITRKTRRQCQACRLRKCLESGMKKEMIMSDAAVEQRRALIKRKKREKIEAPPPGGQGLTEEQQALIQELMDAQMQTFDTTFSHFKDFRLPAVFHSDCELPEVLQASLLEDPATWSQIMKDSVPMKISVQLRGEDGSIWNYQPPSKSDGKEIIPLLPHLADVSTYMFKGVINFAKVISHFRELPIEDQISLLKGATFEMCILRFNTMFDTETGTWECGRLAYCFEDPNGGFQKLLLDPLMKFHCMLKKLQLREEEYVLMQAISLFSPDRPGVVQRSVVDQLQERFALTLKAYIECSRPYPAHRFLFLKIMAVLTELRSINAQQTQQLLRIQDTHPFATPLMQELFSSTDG

CCOP(=O)(OCC)Oc1nc(Cl)c(Cl)cc1Cl
inactive: activation [1] -1.13% | outcome [2] | outcome [3] | Potency [4] | activation [5] -7.33% | activation [6] -2.7% | activation [7] 3.16% | max response [8] -1.51% | Potency [9] | max response [10] 6.34% | max response [11] -13.2% | Potency [12] | max response [13] 2.55% | outcome [14]

CC(C)=CCC/C(C)=C\CO
inactive: outcome [2]

CC/C(=N\OC/C=C/Cl)C1=C(O)CC(C2CCOCC2)CC1=O (stereo not given)
inactive: Potency [15] | outcome [2] | Potency [17] | Potency [18] | Potency [19] | Potency [20] | outcome [3] | Potency [22] | Potency [4] | max response [24] 3.36% | activity change % (negative = inhibition) [25] -7.66% | activation [5] -3.67% | activation [6] -1.9% | activation [7] 0.936% | max response [8] -0.709% | Potency [9] | max response [10] 1.41% | max response [11] 3.9% | Potency [12] | outcome [14]
0.449%: max response [23]
17.7%: max response [16]
-4.82%: max response [21]

O=C(/C=C/c1ccc(O)c(O)c1)OC1C[C@](O)(C(=O)O)C[C@@H](O)[C@H]1O (stereo not given in full)
inactive: outcome [2]

OC(c1ccc(Cl)cc1)(c1cncnc1)c1ccccc1Cl (stereo not given)
inactive: activation [1] -10.1% | outcome [2] | Potency [17] | outcome [3] | Potency [4] | max response [24] -39.6% | activity change % (negative = inhibition) [25] 5.6% | activation [5] -2.63% | activation [7] 2.31% | max response [8] -4.62% | Potency [9] | max response [10] -4.24% | max response [11] -17.1% | Potency [12]
8.06%: max response [23]
31.8%: max response [16]
